Screens from PubChem BioAssay.
An excerpt weighted towards active compounds, which were near 4.8% of everything screened.
SMARCA2 activ: SMARCA2 function activation, primary screen; MG213 cells, MMTV-luciferase reporter, dexamethasone, overnight; activation, % at 9.1 µM; 370,000 tested, 1% active; in the data active = activation above about 7.8%;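 note: 0% = vehicle wells and 100% = reference activator wells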
DAX1 inh-1: inhibits human nuclear receptor DAX1 | P51843 | HEK293 Gal4-DAX1 luciferase reporter, luminescence | inhibition, % at 6.75 µM | 340,000 tested, 0.99% active;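 active = inhibition above the mean over all tested compounds plus 3 SD, cut at about 4.2% in these data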;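 note: 0% = DAX1-transfected cells with DMSO and 100% = empty-vector control cells with DMSO; inhibition shows as a rise in luminescence from relieved DAX1 repression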
hgDAF-12 ag: activates the H. glycines DAF-12 receptor ligand-binding domain; AID 687014; 370,000 tested, 1.8% active; HEK293 GAL4-hgDAF12 UAS-luciferase reporter, agonist luminescence; normalized to butyrate control; activation, % at 6.8 µM;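 active = activation above a cutoff set at the mean of all screened compounds plus 3 SD, cut at about 10% in these data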;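 note: 0% = DMSO wells and 100% = sodium butyrate wells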
DAX1 inh-2: inhibitors of DAX1 repression of SF-1 activated StAR promoter. 370,000 tested, 1.1% active. AID 652010. inhibition, % at 6.8 µM. HEK293T StAR-luciferase reporter, SF-1/DAX-1 repression relief;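 active = inhibition above the mean over all tested compounds plus 3 SD, cut at about 3.6% in these data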;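 note: 0% = DAX-1 cells with DMSO and 100% = cells lacking DAX-1 with DMSO; higher inhibition means more luminescence from relief of DAX-1 repression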
hcDAF12 agonist: H. contortus DAF-12 activation, primary screen; HEK293 hcDAF-12 lit1-tk-luc reporter, luminescence; 0% DMSO, 100% Δ7-dafachronic acid; activation, % at 6.8 µM; 370,000 tested, 1.4% active;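 active = activation above the mean of all tested compounds plus 3 SD, cut at about 5.5% in these data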;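 note: 100% = response to 3 µM Δ7-dafachronic acid high control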
ssDAF12 agonist: S. stercoralis DAF-12 activation, primary screen | AID 652126 | 370,000 tested, 1% active | activation, % at 6.8 µM | HEK293 ssDAF-12/GRIP1 lit1-tk-luc reporter, luminescence; % of 3 µM dafachronic acid response;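 active = activation above the mean over all tested compounds plus 3 SD, cut at about 0.9% in these data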;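 note: 0% = DMSO-only wells and 100% = 3 µM delta7-dafachronic acid wells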
LXRb hcDAF ctr: counter-screen for hcDAF-12 agonists: agonists of human LXR-beta | 3,400 tested, under 10 active | AID 743027 | activation, % at 6.8 µM | shares compounds with hcDAF12 agonist | HEK293 Gal4-LXR tk-luc reporter, luminescence, 24 h; normalized: DMSO 0%, positive control 100%;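 active = mean percent activation of the reporter above a cutoff set as the average over tested compounds plus their standard deviation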
Target sequence (P55055 whole entry, looked up, the tested form may be a part): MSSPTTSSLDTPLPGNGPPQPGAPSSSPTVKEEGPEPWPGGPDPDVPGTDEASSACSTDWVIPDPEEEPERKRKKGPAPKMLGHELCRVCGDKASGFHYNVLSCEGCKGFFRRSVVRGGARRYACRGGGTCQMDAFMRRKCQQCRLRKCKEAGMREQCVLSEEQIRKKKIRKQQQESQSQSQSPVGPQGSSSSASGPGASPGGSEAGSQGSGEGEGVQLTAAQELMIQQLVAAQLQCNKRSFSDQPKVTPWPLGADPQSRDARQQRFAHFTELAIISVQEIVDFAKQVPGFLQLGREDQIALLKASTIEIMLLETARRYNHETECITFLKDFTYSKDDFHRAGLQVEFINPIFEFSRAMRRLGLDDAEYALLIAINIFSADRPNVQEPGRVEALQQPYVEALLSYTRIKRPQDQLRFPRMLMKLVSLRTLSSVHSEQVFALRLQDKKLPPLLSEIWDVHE
hcDAF12 conf: hcDAF-12 agonism, confirmation assay; shares compounds with hcDAF12 agonist; HEK293 hcDAF-12 lit1-tk-luc reporter, luminescence; % of Δ7-dafachronic acid response; activation, % at 6.8 µM; 3,400 tested, 61% active; AID 743032;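 active = mean activation across triplicate tests above the threshold derived from the earlier primary screen, cut at about 5.5% in these data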;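 note: 0% = DMSO only wells and 100% = 3 µM Δ7-dafachronic acid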
Numbers without * were called inactive.

CCn1c(SCC(=O)Nc2ccccc2-c2ccccc2)nnc1-c1ccc(Cl)cc1 was read as SMARCA2 activ -3, hgDAF-12 ag 0, DAX1 inh-2 0, hcDAF12 agonist -2 and ssDAF12 agonist -1.
Screening COC(=O)[C@]12C[C@H](CC(=O)N3CCN(C(=O)C4CC4)CC3)C(=O)N(Cc3ccco3)C1=C[C@H](COCc1ccccc1)O[C@@H]2C returned SMARCA2 activ -6, hgDAF-12 ag 2, DAX1 inh-2 0, hcDAF12 agonist -2 and ssDAF12 agonist -1.
CCc1ccc(C2c3[nH]c4ccccc4c3CCN2C(=O)CN2CCN(CC)CC2)cc1 (configuration not stated) was read as SMARCA2 activ 3, DAX1 inh-1 -1, hgDAF-12 ag 0, DAX1 inh-2 0, hcDAF12 agonist 8.5*, ssDAF12 agonist 1, LXRb hcDAF ctr 0 and hcDAF12 conf 4.
Screening O=C(O)c1cc(Cl)c2ccccc2c1O returned SMARCA2 activ 1, DAX1 inh-1 0, hgDAF-12 ag 6, DAX1 inh-2 0, hcDAF12 agonist 6.9*, ssDAF12 agonist 0, LXRb hcDAF ctr 0 and hcDAF12 conf 3.
Screening Cc1csc(NC(=O)c2cc3c(s2)CCCC3)n1 returned SMARCA2 activ 3, DAX1 inh-1 -2, hgDAF-12 ag 12*, DAX1 inh-2 2, hcDAF12 agonist 11*, ssDAF12 agonist 0, LXRb hcDAF ctr 1 and hcDAF12 conf 7.0*.
`COC(=O)c1cc2c(s1)-c1ccc(OC)cc1CC2` gave SMARCA2 activ 3, DAX1 inh-1 7.7*, hgDAF-12 ag 6, DAX1 inh-2 1, hcDAF12 agonist 7.1*, ssDAF12 agonist 0, LXRb hcDAF ctr 0 and hcDAF12 conf 4.
`O=C(CN1C(=O)C2(OCCCO2)c2ccccc21)NCc1ccccc1Cl` gave SMARCA2 activ -2, hgDAF-12 ag 1, DAX1 inh-2 -1, hcDAF12 agonist -2 and ssDAF12 agonist -1.
FC(F)(F)c1ccccc1NC(=S)OC1CCC12CCC(c1ccccc1)CC2 (configuration not stated) was read as SMARCA2 activ -5, hgDAF-12 ag 3, DAX1 inh-2 -1, hcDAF12 agonist 0 and ssDAF12 agonist -1.
`COCc1nnc(NC(=O)c2cccs2)s1` gave SMARCA2 activ 2, DAX1 inh-1 1, hgDAF-12 ag 2, DAX1 inh-2 2, hcDAF12 agonist 0 and ssDAF12 agonist -1.
O=C(NC1=NCCS1)c1sc2cc(F)ccc2c1Cl was read as SMARCA2 activ 6, DAX1 inh-1 3, hgDAF-12 ag 11*, DAX1 inh-2 2, hcDAF12 agonist 9.4*, ssDAF12 agonist 1.3*, LXRb hcDAF ctr 2 and hcDAF12 conf 15*.
COc1ccc(N2CCN(CCCNC(=O)COc3ccc(F)cc3)CC2)cc1 was read as SMARCA2 activ 2, hgDAF-12 ag 8, DAX1 inh-2 -1, hcDAF12 agonist -2 and ssDAF12 agonist -1.
For Cc1ccc(C2=Nc3ccccc3NC(C)(c3ccc(C)o3)C2)o1 (configuration not stated) the results were SMARCA2 activ 5, DAX1 inh-1 1, hgDAF-12 ag 12*, DAX1 inh-2 1, hcDAF12 agonist 15*, ssDAF12 agonist 1.4*, LXRb hcDAF ctr 0 and hcDAF12 conf 5.7*.
`Nc1nc(CSc2n[nH]c(-c3ccccc3)n2)nc(Nc2ccccc2)n1` gave SMARCA2 activ -2, DAX1 inh-1 0, hgDAF-12 ag -4, DAX1 inh-2 -1, hcDAF12 agonist -3 and ssDAF12 agonist -2.
Screening Cc1nc2ncnn2c(C)c1CCC(=O)N1CCN(c2ccccn2)CC1 returned SMARCA2 activ 0, DAX1 inh-1 0, hgDAF-12 ag 0, DAX1 inh-2 0, hcDAF12 agonist -2 and ssDAF12 agonist -2.
CC1CCCN(c2cccc3c2S(=O)(=O)N(Cc2cccc(F)c2)[C@@H](C)[C@H](c2ccccc2)O3)C1 (some centres not stated) was read as SMARCA2 activ -6, hgDAF-12 ag 6, DAX1 inh-2 1, hcDAF12 agonist 0 and ssDAF12 agonist -1.
O=[N+]([O-])c1ccc(S(=O)(=O)NCC2COc3ccccc3O2)cc1 (configuration not stated) was read as SMARCA2 activ 0, DAX1 inh-1 1, hgDAF-12 ag 0, DAX1 inh-2 1, hcDAF12 agonist 3 and ssDAF12 agonist 0.
Screening O=C1CC(c2cccs2)Sc2nc3ccccc3n21 (configuration not stated) returned SMARCA2 activ 7, DAX1 inh-1 1, hgDAF-12 ag 10, DAX1 inh-2 3, hcDAF12 agonist 7.5*, ssDAF12 agonist 1.6*, LXRb hcDAF ctr 1 and hcDAF12 conf 7.4*.
Screening Cc1ccc(N(CC(=O)Nc2ccccc2-c2ccccc2)S(=O)(=O)c2ccccc2)c(C)c1 returned SMARCA2 activ 0, DAX1 inh-1 0, hgDAF-12 ag 2, DAX1 inh-2 0, hcDAF12 agonist 6.6*, ssDAF12 agonist -2, LXRb hcDAF ctr 0 and hcDAF12 conf 2.
`Cc1ccn2cc(-c3cccc(NC(=O)C(C)C)c3)nc2c1` gave SMARCA2 activ 3, DAX1 inh-1 0, hgDAF-12 ag 7, DAX1 inh-2 1, hcDAF12 agonist 3 and ssDAF12 agonist -1.
`CCS(=O)(=O)Nc1c(C(=O)O)[nH]c2ccccc12` gave SMARCA2 activ -2, DAX1 inh-1 0, hgDAF-12 ag 1, DAX1 inh-2 1, hcDAF12 agonist 7.6*, ssDAF12 agonist 0, LXRb hcDAF ctr 0 and hcDAF12 conf 5.
`CC(C)CSc1nnc2c3ccccc3n(C)c2n1` gave SMARCA2 activ 1, DAX1 inh-1 10*, hgDAF-12 ag 10, DAX1 inh-2 2, hcDAF12 agonist 14*, ssDAF12 agonist 1.6*, LXRb hcDAF ctr 1 and hcDAF12 conf 11*.
`CC1CCC2(CC1)CCN(CCCOC(=O)NCc1ccc(Cl)cc1)C2=O` (configuration not stated) gave SMARCA2 activ -1, hgDAF-12 ag 0, DAX1 inh-2 -2, hcDAF12 agonist -2 and ssDAF12 agonist -2.
For c1ccc(CSc2cc3ccccc3[nH]2)cc1 the results were SMARCA2 activ 1, DAX1 inh-1 2, hgDAF-12 ag 9, DAX1 inh-2 1, hcDAF12 agonist 10*, ssDAF12 agonist 1, LXRb hcDAF ctr 1 and hcDAF12 conf 11*.
